# Measurements: PubChem BioAssay AID1159580 (chemical genetic matrix, 2015)
# About 2,000 (36%) of roughly 5,500 compounds were called active. Another 18% or so got no clear call; they are omitted. The list shows a part of the results. Values without a mark were called inactive. Cut-off read from the data, not from the text of the source: active = normalized growth mostly below about 0.91 (no sharp cut-off); inconclusive = no clear call, values can overlap the other calls; inactive = mostly above about 0.92.
# Assay: chemical genetic growth profiling, strain panel (AID 1159580);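 note: tested at 20 µM; growth read once vehicle control cultures reached saturation at 30 °C; 1 = growth at the plate median or of vehicle wells; lower values mean less growth of the strain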
# Conditions: S. cerevisiae deletion strains, growth OD
compound,measurement,setting,value
COc1cc(O)c2c(=O)cc(C)oc2c1CC=C(C)C,normalized growth,"locus YJL187C, strain SWE1 (second series), active compounds read low",0.943
same,normalized growth,"locus YJR043C, strain POL32, active compounds read low",0.87
same,normalized growth,"locus YJR066W, strain TOR1, active compounds read low",0.929
same,normalized growth,"locus YKL009W, strain mrt4, active compounds read low",0.897
same,normalized growth,"locus YKL068W, active compounds read low",0.945
same,normalized growth,"locus YKL085W, strain MDH1 (second series), active compounds read low",0.936
same,normalized growth,"locus YKL085W, strain MDH1, active compounds read low",0.936
same,normalized growth,"locus YKL160W, strain elf1, active compounds read low",0.945
same,normalized growth,"locus YKR001C, strain vps1, active compounds read low",0.806 (active)
same,normalized growth,"locus YKR026C, strain gcn3, active compounds read low",0.986
same,normalized growth,"locus YKR091W, strain srl3, active compounds read low",0.978
same,normalized growth,"locus YLL001W, strain dnm1, active compounds read low",0.982
same,normalized growth,"locus YLL026W, active compounds read low",0.974
same,normalized growth,"locus YLL041C, strain sdh2, active compounds read low",0.96
same,normalized growth,"locus YLR027C, strain aat2, active compounds read low",0.972
same,normalized growth,"locus YLR039C, strain RIC1, active compounds read low",0.797
same,normalized growth,"locus YLR058C, strain SHM2, active compounds read low",0.912
same,normalized growth,"locus YLR102C, strain apc9, active compounds read low",0.945
same,normalized growth,"locus YLR113W, strain HOG1, active compounds read low",0.838 (active)
same,normalized growth,"locus YLR221C, strain rsa3, active compounds read low",0.942
same,normalized growth,"locus YLR258W, strain gsy2, active compounds read low",0.972
same,normalized growth,"locus YLR262C, strain YPT6 (second series), active compounds read low",0.827 (active)
same,normalized growth,"locus YLR262C, strain YPT6, active compounds read low",0.674
same,normalized growth,"locus YLR268W, strain sec22, active compounds read low",0.816 (active)
same,normalized growth,"locus YLR320W, strain mms22, active compounds read low",0.83 (active)
same,normalized growth,"locus YLR330W, strain CHS5, active compounds read low",0.811 (active)
same,normalized growth,"locus YLR342W, strain FKS1 (second series), active compounds read low",0.78 (active)
same,normalized growth,"locus YLR342W, strain FKS1, active compounds read low",0.929
same,normalized growth,"locus YLR357W, strain rsc2, active compounds read low",1.06
same,normalized growth,"locus YLR370C, strain arc18, active compounds read low",0.97
same,normalized growth,"locus YLR371W, strain rom2, active compounds read low",0.831 (active)
same,normalized growth,"locus YLR384C, strain iki3, active compounds read low",0.991
same,normalized growth,"locus YLR418C, strain cdc73, active compounds read low",0.628 (active)
same,normalized growth,"locus YML016C, strain PPZ1, active compounds read low",0.944
same,normalized growth,"locus YML032C, strain rad52, active compounds read low",0.858 (active)
same,normalized growth,"locus YML120C, strain ndi1, active compounds read low",0.976
same,normalized growth,"locus YML124C, strain tub3, active compounds read low",0.945
same,normalized growth,"locus YMR058W, strain fet3, active compounds read low",0.845 (active)
same,normalized growth,"locus YMR078C, strain ctf18, active compounds read low",0.919
same,normalized growth,"locus YMR125W, strain sto1, active compounds read low",0.997
same,normalized growth,"locus YMR129W, active compounds read low",0.979
same,normalized growth,"locus YMR205C, strain PFK2, active compounds read low",0.849 (active)
same,normalized growth,"locus YMR223W, strain ubp8, active compounds read low",0.911
same,normalized growth,"locus YMR231W, strain pep5, active compounds read low",1.01
same,normalized growth,"locus YMR307W, strain GAS1, active compounds read low",0.668
same,normalized growth,"locus YNL067W, strain RPL9B, active compounds read low",1
same,normalized growth,"locus YNL071W, strain lat1, active compounds read low",0.847 (active)
same,normalized growth,"locus YNL153C, strain GIM3, active compounds read low",0.926
same,normalized growth,"locus YNL183C, strain NPR1, active compounds read low",0.935
same,normalized growth,"locus YNL209W, strain ssb2, active compounds read low",0.973
same,normalized growth,"locus YNL233W, strain BNI4, active compounds read low",0.852 (active)
same,normalized growth,"locus YNL248C, strain rpa49, active compounds read low",1.04
same,normalized growth,"locus YNL250W, strain rad50, active compounds read low",0.977
same,normalized growth,"locus YNL271C, strain bni1, active compounds read low",0.953
same,normalized growth,"locus YNL298W, strain CLA4, active compounds read low",0.923
same,normalized growth,"locus YNL307C, strain MCK1, active compounds read low",0.618 (active)
same,normalized growth,"locus YNL322C, strain KRE1 (second series), active compounds read low",0.998
same,normalized growth,"locus YNR049C, strain mso1, active compounds read low",0.996
same,normalized growth,"locus YNR052C, strain pop2, active compounds read low",0.988
same,normalized growth,"locus YOL012C, strain htz1",0.465
same,normalized growth,"locus YOL147C, strain pex11, active compounds read low",0.818 (active)
same,normalized growth,"locus YOR001W, strain rrp6, active compounds read low",0.989
same,normalized growth,"locus YOR061W, strain CKA2, active compounds read low",0.92
same,normalized growth,"locus YOR069W, strain VPS5, active compounds read low",0.964
same,normalized growth,"locus YOR070C, strain gyp1, active compounds read low",0.982
same,normalized growth,"locus YOR080W, strain dia2, active compounds read low",0.993
same,normalized growth,"locus YOR083W, strain WHI5, active compounds read low",0.97
same,normalized growth,"locus YOR106W, strain vam3, active compounds read low",0.971
same,normalized growth,"locus YOR136W, strain idh2, active compounds read low",0.963
same,normalized growth,"locus YOR144C, strain elg1, active compounds read low",0.919 (active)
same,normalized growth,"locus YOR184W, strain ser1, active compounds read low",0.587 (active)
same,normalized growth,"locus YOR231W, strain MKK1, active compounds read low",0.941
same,normalized growth,"locus YOR265W, strain rbl2, active compounds read low",0.973
same,normalized growth,"locus YOR270C, strain vph1, active compounds read low",0.837
same,normalized growth,"locus YOR290C, strain snf2, active compounds read low",0.941
same,normalized growth,"locus YOR316C, strain cot1, active compounds read low",0.944
same,normalized growth,"locus YPL051W, strain arl3, active compounds read low",0.936
same,normalized growth,"locus YPL078C, strain atp4, active compounds read low",0.959
same,normalized growth,"locus YPL106C, strain sse1, active compounds read low",0.954
same,normalized growth,"locus YPL240C, strain hsp82, active compounds read low",0.965
same,normalized growth,"locus YPL256C, strain CLN2, active compounds read low",0.933
same,normalized growth,"locus YPR119W, strain clb2, active compounds read low",0.951
same,normalized growth,"locus YPR141C, strain kar3, active compounds read low",0.93
same,normalized growth,"locus YPR163C, strain tif3, active compounds read low",0.776 (active)
same,normalized growth,"locus YPR167C, strain met16, active compounds read low",0.937
same,normalized growth,"strain wtn01, active compounds read low",0.852 (active)
